# The campaign covered roughly 310,000 compounds. About 14,000 (4.5%) showed an effect of 50% or more. Effects have a minus sign here. The list comes from a sample in which strong results are over-represented; it also holds similar structures and randomly drawn compounds.
# Target: human ether-à-go-go-related gene (hERG) potassium channel (human, UniProt Q12809)
# Experiment: primary screen, population patch clamp on CHO cells stably expressing hERG; higher = less effect of the substance
# 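Note: peak tail current of the secondary pulse compared with the same well before compound.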
# Sequence of human ether-à-go-go-related gene (hERG) potassium channel (Q12809 whole entry, looked up): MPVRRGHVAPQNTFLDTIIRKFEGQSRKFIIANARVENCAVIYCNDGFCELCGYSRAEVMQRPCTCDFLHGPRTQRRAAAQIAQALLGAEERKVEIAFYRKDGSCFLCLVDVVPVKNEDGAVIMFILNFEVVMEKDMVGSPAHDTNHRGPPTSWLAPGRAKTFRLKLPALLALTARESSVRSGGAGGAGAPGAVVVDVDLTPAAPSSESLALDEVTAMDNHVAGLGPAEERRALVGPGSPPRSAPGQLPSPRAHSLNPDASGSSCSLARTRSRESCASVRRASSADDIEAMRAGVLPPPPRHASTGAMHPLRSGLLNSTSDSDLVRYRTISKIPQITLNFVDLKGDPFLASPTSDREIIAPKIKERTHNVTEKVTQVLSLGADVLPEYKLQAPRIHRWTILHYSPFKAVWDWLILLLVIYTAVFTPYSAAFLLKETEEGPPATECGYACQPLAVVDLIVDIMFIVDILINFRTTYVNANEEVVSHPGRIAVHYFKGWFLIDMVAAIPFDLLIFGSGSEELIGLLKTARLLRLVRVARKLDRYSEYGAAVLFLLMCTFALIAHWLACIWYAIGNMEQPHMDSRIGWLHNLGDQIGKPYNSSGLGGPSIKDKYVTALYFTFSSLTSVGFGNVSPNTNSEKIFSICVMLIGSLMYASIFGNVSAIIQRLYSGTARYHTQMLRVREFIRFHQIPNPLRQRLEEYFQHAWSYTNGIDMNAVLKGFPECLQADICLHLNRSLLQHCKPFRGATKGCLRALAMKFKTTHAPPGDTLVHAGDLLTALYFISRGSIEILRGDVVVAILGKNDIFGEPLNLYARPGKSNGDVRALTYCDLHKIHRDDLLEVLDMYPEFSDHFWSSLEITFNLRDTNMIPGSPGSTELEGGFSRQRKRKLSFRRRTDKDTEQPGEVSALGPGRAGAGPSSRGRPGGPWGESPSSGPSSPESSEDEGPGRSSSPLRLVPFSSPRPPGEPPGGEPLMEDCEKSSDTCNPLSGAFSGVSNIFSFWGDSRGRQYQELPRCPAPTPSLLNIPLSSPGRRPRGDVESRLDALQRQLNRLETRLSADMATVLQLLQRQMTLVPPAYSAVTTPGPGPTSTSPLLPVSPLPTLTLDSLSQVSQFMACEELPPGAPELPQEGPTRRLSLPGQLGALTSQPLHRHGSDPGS
row,Compound,"hERG current change (%, negative = inhibition) at 10uM"
1,CN1CCN(c2ccc(NC(=S)NC(=O)c3cccc4c(Cl)cccc34)cc2)CC1,0.63%
2,Cc1nnc(-c2cnn(-c3ccccc3)c2N)n1Cc1ccccc1,-1.94%
3,CCn1cnc2c(oc3ccccc32)c1=O,18.3%
4,COc1ccc(CNC(=O)CCc2c(C)nc3cc(-c4ccccc4OC)nn3c2C)cc1,-37.7%
5,O=[N+]([O-])c1ccc(N2CCN(c3ccccc3)CC2)nc1,4.96%
6,CC(C)Sc1nc2c(c(=O)[nH]c(=O)n2C)n1Cc1ccc(Cl)cc1,-13.3%
7,O=C(Nc1ccc([N+](=O)[O-])cc1)c1cc(-c2ccccn2)nc2c(Cl)cccc12,33%
8,COc1ccc2c(C)c(CC(=O)N3C[C@H]4C[C@@H](C3)c3cccc(=O)n3C4)c(=O)oc2c1C,-3.48%
9,COc1cc(CN2CCCC(C(=O)Nc3ccccc3Oc3cccnc3)C2)ccc1F (centres unmarked),-39%
10,CC1CN(C2=NC(=O)/C(=C/c3ccncc3)S2)CC(C)O1 (centres unmarked),-14.5%
11,COc1ccc(C2c3cc(OC)c(OC)cc3CCN2C(=O)c2ccccc2)cc1OC (centres unmarked),2.95%
12,COc1ccc(NC(=O)c2cn(CCC#N)nc2-c2ccc([N+](=O)[O-])cc2)cc1,2.58%
13,CC(=O)Nc1sc(NC(=O)c2ccccc2)nc1-c1cccs1,0.00438%
14,Cc1ccc(C)c(S(=O)(=O)N2CCN(C(=O)CCC(=O)NCc3ccc(Cl)cc3)CC2)c1,-65.1%
15,O=C(O)/C=C/C(=O)NC1CC1,41.9%
16,COc1ccc(Cl)cc1Nc1nc(N)c2ccccc2n1.Cl,20.4%
17,COc1ccccc1CNC(=O)c1ccc(OC(F)F)c(OC)c1,-32.1%
18,Cn1cccc1Cc1nnc(SCC(=O)Nc2ccc(F)cc2F)n1-c1ccc(F)cc1,-40.9%
19,N#C/C(=C\c1cccnc1)c1ccccc1[N+](=O)[O-],4.04%
20,Cc1cc(C)c2sc(N(CCN(C)C)C(=O)c3ccc4ccccc4c3)nc2c1.Cl,7.53%
21,COc1cc(C)c(CN2CCN(CC(=O)Nc3ccccc3C(=O)NC3CC3)CC2)cc1OC,-80.1%

row,Compound,"hERG current change (%, negative = inhibition) at 10uM"
1,Cc1ccc(S(=O)(=O)N/N=C/c2ccccc2O)cc1,12.9%
2,CC1CCN(C(=O)CSc2ccc(-c3ccccc3)nn2)CC1,-11.8%
3,CCN(CC(=O)Nc1ccc2c(c1)OCCO2)S(=O)(=O)c1cccs1,-4.54%
4,O=[N+]([O-])c1ccc(N2CCNCC2)cc1NCc1ccco1,-28.2%
5,COc1ccc(C2(O)CN(c3ccc(C)cc3)C3=[N+]2CCCC3)cc1.[Br-] (centres unmarked),-37.5%
6,Cc1nc2ccccc2n1CCOc1ccc([N+](=O)[O-])cc1,-73.8%
7,COc1cc2c(cc1OC)C(c1cccs1)N(C(=O)c1cccnc1)CC2 (centres unmarked),-54.9%
8,C=CCNc1nc(C(=O)OCC)nc2ccccc12,11.1%
9,COc1cccc(/C=N/NC(=O)CN2CC(c3ccccc3)CC2=O)c1O (centres unmarked),-9.13%
10,O=C(O)CCN=CC1=C(O)CC(c2ccccc2)CC1=O (centres unmarked),3.13%
11,COc1ccc([N+](=O)[O-])cc1NC(=O)Nc1ccc(OC)c(OC)c1,8.37%
12,COCCNCC(=O)Nc1ccc(OC(F)(F)F)cc1.Cl,-33.9%
13,CC(NC(=O)c1cc(F)c(F)cc1Cl)c1ccncc1 (centres unmarked),1.1%
14,Cn1c(CN2CCOCC2)nc2cc(NC(=O)COc3ccccc3)ccc21,-0.505%
15,COc1ccccc1N1CC(C(=O)NCCN2C(=O)S/C(=C\c3cccnc3)C2=O)CC1=O (centres unmarked),1.78%
16,CCSc1cc(C)nc2ncnn12,-0.742%
17,CC(C)Cc1ccc(CN2CCCC(NC(=O)c3cnc4ccccn4c3=O)C2)cc1 (centres unmarked),-71.8%
18,O=c1cc[nH]c2c1ccc1cccnc12,21.5%
19,CCCOC(=O)C[N+](C)(C)CCOC1CC2CCC1(C)C2(C)C.[Br-] (centres unmarked),13%
20,O=C(Nc1ccccc1N1CCOCC1)c1ccc([N+](=O)[O-])o1,-17.9%
21,CCOc1cc2[nH]c(=O)n(CCCC(=O)NCc3ccc(OC)cc3)c(=O)c2cc1OCC,8.71%

row,Compound,"hERG current change (%, negative = inhibition) at 10uM"
1,CN1C(C(=O)NCc2ccccc2)CC2Cn3c(nc4ccccc43)C21 (centres unmarked),-0.69%
2,COc1ccc(S(=O)(=O)NCC2CCCN(C(=O)CCSC)C2)cc1 (centres unmarked),18%
3,COc1ccc(N2C(=O)CC(NCc3cccc(F)c3)C2=O)cc1 (centres unmarked),-13.3%
4,O=C(COc1ccc(Br)cc1Cl)NNC(=O)c1ccccc1,2.57%
5,O=C(O)C(=O)O.O=C(c1ccco1)N1CCN(Cc2ccccc2F)CC1,3.7%
6,COc1cc(NC(=O)CN2CCN(C(=O)C3CCCO3)CC2)c(OC)cc1Cl (centres unmarked),-12.5%
7,CCCN1CCN(CCCNC(=O)c2cc3c(=O)[nH]c4ccc(C)cc4c3s2)CC1,-29.5%
8,O=C(c1cnn2ccccc12)N1CCc2ccccc21,0.772%
9,Cc1ccc(Cl)c(OC(=O)c2nn(C(C)C)c(=O)c3ccccc23)c1,-2.19%
10,CC(C)CC(=O)Nc1ccccc1N1CCN(C(=O)c2ccccc2)CC1,-17.7%
11,Cc1ccc(SCC(=O)Nc2oc(C)c3c(C)n[nH]c(=O)c23)cc1C,-27.6%
12,COc1ccccc1CN1CCC(n2nccc2NC(=O)c2ccccc2Cl)CC1,-76.2%
13,CCOc1ccc(/C=C2/C(=O)NC(=O)N(CCc3ccc(F)cc3)C2=O)cc1,8.76%
14,Cc1cccc(-n2c(N)c(C(=O)NCCN3CCOCC3)c3nc4ccccc4nc32)c1,-57.1%
15,Cn1c(-c2cccc([N+](=O)[O-])c2)cnc1NCc1ccc(C#N)cc1.O=C(O)C(=O)O,-75%
16,O=c1cccc2n1CC1CC2CN(c2ncnc3c2cnn3-c2ccc(Cl)cc2)C1 (centres unmarked),-62.1%
17,COc1ccc(NC(=O)CN2C3CCC2CC(O)(c2cccnc2)C3)cc1OC (centres unmarked),0.385%
18,CCOc1ccc(NC(=O)c2ccc(-n3cccn3)nc2)cc1,18.7%
19,Cc1ccc(S(=O)(=O)NC(CC(=O)O)c2ccccc2)c(C)c1 (centres unmarked),5.52%
20,OC(COC(c1ccccc1)c1ccccc1)CN1CCc2ccccc2C1 (centres unmarked),-76.9%
21,CCOC(=O)c1cnc(-n2nc(C)cc2C)nc1NC1CCCC1,-26.2%

row,Compound,"hERG current change (%, negative = inhibition) at 10uM"
1,CSc1nnc(-c2ccco2)c(-c2ccco2)n1,2.75%
2,CC(C)C[C@H](NC(=O)c1nc[nH]c1C(=O)NC1CCN(C(=O)OC(C)(C)C)CC1)C(=O)OCc1ccccc1,3.48%
3,Cc1ccccc1NC(=S)N(CCCN1CCCCC1)Cc1ccco1,-45.4%
4,COC(=O)C1=NNC2(c3ccc(C)cc3)C(=O)N(c3ccc(C)cc3)C(=O)C12 (centres unmarked),16.5%
5,CCc1nn(C(C)C(=O)NCCN2CCCCCC2)c(=O)c2cc3occc3n12 (centres unmarked),6.27%
6,COc1cc(CC(=O)NNC(=O)c2cc(C)oc2C)cc(OC)c1OC,24.1%
7,COc1ccc(Cn2c(=O)[nH]c3cc(C(=O)NC4CCCC4)ccc3c2=O)cc1,15.1%
8,CS(=O)(=O)NCC(c1cccnc1)N1CCN(c2ccccc2F)CC1 (centres unmarked),-9.77%
9,C=CCOc1ccc(/C=C/C(=O)OC(C)C(=O)Nc2ccc(NC(C)=O)cc2)cc1 (centres unmarked),4.6%
10,CC1CCN(CCCNC(=O)C2CCCN(c3ncnc4c3nc3n4CCCCC3)C2)CC1 (centres unmarked),-3.75%
11,O=C(c1cc(F)ccc1F)C1CCCN(Cc2cccn2-c2ccccn2)C1 (centres unmarked),-77.9%
12,CC(=O)NC(=C(Cl)Cl)S(=O)(=O)c1ccccc1,23.9%
13,Cc1ccc(NC(=O)COC(=O)c2cc(=O)c3ccccc3o2)cc1F,12.9%
14,CCN(C(=O)c1cccs1)c1nc(-c2ccc(OC)cc2)cs1,23.1%
15,CCC1CCCCN1CCCNC(=O)c1ccc(CS(=O)(=O)c2ccccc2C)o1 (centres unmarked),-26.5%
16,COc1ccc(CCN=Cc2c(C)[nH]n(-c3ccc([N+](=O)[O-])cc3)c2=O)cc1OC,16.4%
17,C=C(C)Cn1c(=O)c2c(nc3n2CCCN3CCc2ccccc2)n(C)c1=O,-73.3%
18,Cc1ccc(C(=O)OCC(=O)c2ccc(CC(=O)N3CCOCC3)s2)cc1C,-31.2%
19,O=C(Nc1ccc(Cl)cc1)c1cc(S(=O)(=O)N2CCOCC2)cs1,-51.2%
20,Cc1cc(C)n2nc(SCCOc3ccccc3)nc2n1,-38.7%

# From publication PMC4336329 (PLoS ONE, 2015)
